Percent Effect data for eleven molecules are collected here from ChEMBL document CHEMBL3988442, “University of Dundee, Small-Polar-MMV Screening Library” (2021).

Design in all cases: scale not given: direction of the effect not stated beside the values
For assay [1], the target named is Protein translocase subunit SecA (Escherichia coli (strain K12)) (UniProt P10408). The assay is described as follows: Assay to Identify E. coli SecA ATPase Inhibitors. It counts as functional. The note with it: 30 µM.
Protein translocase subunit SecA (Escherichia coli (strain K12)), sequence (P10408 whole entry): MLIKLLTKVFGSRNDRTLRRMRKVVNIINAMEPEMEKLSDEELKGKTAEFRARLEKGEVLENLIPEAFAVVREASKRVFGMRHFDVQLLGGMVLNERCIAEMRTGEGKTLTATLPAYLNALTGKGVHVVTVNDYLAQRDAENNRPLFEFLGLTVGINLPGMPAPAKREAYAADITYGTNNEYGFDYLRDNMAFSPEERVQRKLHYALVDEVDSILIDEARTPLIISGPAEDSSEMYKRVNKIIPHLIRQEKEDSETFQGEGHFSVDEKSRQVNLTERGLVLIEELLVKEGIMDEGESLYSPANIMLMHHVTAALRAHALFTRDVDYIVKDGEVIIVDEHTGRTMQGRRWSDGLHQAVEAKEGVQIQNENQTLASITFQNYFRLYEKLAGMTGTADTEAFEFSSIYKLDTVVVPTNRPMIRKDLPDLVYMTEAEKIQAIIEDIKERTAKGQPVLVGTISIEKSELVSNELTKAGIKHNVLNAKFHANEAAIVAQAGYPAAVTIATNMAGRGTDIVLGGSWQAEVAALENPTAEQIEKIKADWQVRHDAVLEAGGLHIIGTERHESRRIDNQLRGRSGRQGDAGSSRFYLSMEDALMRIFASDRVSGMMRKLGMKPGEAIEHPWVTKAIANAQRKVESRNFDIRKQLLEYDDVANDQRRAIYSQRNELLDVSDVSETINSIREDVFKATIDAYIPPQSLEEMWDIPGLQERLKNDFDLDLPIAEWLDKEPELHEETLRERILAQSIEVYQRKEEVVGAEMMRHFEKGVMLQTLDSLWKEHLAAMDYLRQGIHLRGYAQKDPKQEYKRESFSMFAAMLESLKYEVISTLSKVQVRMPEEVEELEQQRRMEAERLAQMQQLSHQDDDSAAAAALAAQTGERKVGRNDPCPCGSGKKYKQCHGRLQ
The target of assay [2] is T1, Ubiquitin-activating enzyme e1, putative (Leishmania donovani (strain BPK282A1)) (UniProt E9BSI1).
T1 sequence (whole entry): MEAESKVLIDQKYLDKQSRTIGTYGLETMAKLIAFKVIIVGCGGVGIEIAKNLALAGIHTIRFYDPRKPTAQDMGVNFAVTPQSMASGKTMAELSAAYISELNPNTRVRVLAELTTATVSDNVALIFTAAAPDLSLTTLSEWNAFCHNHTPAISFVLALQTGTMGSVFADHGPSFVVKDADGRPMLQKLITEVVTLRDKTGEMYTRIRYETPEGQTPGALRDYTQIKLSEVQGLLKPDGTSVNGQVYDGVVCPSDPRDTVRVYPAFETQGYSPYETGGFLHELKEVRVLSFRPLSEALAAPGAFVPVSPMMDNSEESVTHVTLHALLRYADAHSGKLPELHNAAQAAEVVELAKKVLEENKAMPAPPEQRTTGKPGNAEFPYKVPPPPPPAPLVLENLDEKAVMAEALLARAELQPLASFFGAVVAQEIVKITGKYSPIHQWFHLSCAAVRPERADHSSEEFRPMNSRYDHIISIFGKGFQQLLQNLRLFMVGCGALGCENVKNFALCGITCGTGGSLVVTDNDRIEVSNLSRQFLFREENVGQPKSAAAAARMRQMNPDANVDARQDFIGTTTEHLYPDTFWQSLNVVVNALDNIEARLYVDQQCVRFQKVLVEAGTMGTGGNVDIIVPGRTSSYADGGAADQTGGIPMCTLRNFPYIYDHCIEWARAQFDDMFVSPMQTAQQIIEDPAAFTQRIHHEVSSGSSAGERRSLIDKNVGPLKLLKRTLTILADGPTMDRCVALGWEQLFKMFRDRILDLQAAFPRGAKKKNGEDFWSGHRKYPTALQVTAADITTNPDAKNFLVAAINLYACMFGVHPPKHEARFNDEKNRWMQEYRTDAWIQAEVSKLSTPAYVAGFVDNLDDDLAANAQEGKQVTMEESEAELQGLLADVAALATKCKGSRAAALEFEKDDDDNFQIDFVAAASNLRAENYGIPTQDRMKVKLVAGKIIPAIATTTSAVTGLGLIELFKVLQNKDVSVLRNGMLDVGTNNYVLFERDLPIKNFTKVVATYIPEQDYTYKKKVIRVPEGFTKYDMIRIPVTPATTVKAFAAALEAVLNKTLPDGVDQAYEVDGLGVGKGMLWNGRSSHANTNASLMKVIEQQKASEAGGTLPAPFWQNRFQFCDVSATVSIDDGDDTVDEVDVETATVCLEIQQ
Briefly: Leishmania donovani Ubiquitin Activating Enzyme (LdE1). It counts as functional. The note with it: 30 µM.

The target of assay [3] is AMP-activated protein kinase, AMPK (Homo sapiens) (UniProt P54646+O43741+P54619+Q9UGJ0+Q9Y478+Q13131+Q9UGI9). The assay is described as follows: AMP-dependent Kinase enzyme assay. An in vitro enzyme assay that detects ADP turnover that is directly proportional to AMPK activity. This uses naive AMPK that is activated during the assay with MK-8722. It counts as functional. The note with it: 30 µM.

The target in assay [4] is Sialic acid-binding Ig-like lectin 9 (Homo sapiens) (UniProt Q9Y336). Briefly: Hs-Siglec9 ALPHAscreen SOP 20170721. As to conditions: 10 µM.
Sialic acid-binding Ig-like lectin 9 (Homo sapiens), sequence (Q9Y336 whole entry): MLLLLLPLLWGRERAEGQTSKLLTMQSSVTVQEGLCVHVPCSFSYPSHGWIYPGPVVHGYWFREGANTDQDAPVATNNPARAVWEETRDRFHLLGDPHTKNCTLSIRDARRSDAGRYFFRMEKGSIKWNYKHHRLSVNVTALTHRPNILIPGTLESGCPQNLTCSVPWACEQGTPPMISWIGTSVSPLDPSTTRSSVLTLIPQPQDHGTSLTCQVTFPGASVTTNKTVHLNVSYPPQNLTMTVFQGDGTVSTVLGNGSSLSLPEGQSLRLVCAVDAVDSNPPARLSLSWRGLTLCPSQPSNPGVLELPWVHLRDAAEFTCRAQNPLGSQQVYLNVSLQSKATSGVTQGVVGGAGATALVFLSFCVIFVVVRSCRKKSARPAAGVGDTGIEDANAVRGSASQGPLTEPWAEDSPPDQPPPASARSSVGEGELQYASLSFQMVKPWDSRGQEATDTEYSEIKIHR
A further assay has as its system Trypanosoma cruzi. The assay is described as follows: Trypanosoma cruzi phosphomannomutase and mannose-1-phosphate guanylyltransferase assay. It counts as functional. As to conditions: 10 µM.
Assay [5] concerns the target T2, Arginase-2, mitochondrial (Homo sapiens) (UniProt P78540).
T2 sequence (whole entry): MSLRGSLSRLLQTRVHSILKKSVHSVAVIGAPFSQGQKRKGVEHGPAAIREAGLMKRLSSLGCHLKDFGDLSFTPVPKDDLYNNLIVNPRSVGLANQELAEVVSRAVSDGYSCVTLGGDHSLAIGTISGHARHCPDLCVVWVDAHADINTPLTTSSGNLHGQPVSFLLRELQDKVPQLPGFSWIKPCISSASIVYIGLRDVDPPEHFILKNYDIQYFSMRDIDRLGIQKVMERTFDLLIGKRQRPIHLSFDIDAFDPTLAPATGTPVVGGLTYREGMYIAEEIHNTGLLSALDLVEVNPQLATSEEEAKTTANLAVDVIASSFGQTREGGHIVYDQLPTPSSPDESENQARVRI
Briefly: in vitro enzyme assay to detect the production of urea directly proportional to the activity of Arginase II. Also: in the data most compounds retested in dose-response had high values. It counts as functional. As to conditions: 33.3 µM.

Assay [6] deals with T3, Proteasome subunit beta (Trypanosoma cruzi) (UniProt O96673).
T3 sequence (whole entry): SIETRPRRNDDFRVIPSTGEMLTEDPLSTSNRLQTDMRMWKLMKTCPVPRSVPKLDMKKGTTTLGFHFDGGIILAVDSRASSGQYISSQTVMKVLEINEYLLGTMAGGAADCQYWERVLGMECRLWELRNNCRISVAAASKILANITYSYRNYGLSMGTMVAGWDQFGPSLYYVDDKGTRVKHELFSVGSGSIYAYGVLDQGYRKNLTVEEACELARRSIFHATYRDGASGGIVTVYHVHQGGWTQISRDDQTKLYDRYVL
Briefly: Trypanosoma cruzi proteasome chymotrypsin-like activity (TcProtChymo) assay. Also: in the data most compounds retested in dose-response had high values. It counts as functional. The note with it: 9.37 µM.

For a further assay, the species on record is Homo sapiens. Briefly: To identify inhibition of the IFN signalling (Jak-Stat) pathway via expression of an eGFP reporter gene under the control of an IFN-stimulated response element (ISRE) containing MxA promoter. It counts as functional. As to conditions: 30 µM.
Assay [7] has as its target T4, Tyrosyl-tRNA synthetase, putative (Trypanosoma cruzi (strain CL Brener)) (UniProt Q4DSP6).
T4 sequence (whole entry): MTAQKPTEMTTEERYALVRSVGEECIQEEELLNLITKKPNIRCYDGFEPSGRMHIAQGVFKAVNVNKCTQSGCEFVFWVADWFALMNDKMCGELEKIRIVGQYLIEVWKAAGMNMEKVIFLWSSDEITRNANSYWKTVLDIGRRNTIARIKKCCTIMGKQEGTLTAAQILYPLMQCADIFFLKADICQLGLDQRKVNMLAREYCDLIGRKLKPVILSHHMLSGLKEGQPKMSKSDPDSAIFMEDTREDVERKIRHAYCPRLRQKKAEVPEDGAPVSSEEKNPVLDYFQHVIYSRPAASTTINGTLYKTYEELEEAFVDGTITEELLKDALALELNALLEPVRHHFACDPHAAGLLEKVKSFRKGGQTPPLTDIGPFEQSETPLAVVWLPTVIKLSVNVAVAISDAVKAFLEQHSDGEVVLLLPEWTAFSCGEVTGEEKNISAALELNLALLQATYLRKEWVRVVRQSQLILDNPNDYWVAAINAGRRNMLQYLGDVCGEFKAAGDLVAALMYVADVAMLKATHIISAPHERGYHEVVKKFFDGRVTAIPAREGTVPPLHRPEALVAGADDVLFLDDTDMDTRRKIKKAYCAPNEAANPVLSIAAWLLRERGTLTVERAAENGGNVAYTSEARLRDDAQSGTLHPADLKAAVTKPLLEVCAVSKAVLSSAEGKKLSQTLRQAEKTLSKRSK
The assay is described as follows: Trypanosoma cruzi tyrosyl tRNA synthetase (TcYRS) _High Tyrosine SOP. Also: in the data most compounds retested in dose-response had high values. It counts as functional. As to conditions: 30 µM.

The target in assay [8] is T4, Tyrosyl-tRNA synthetase, putative (Trypanosoma cruzi (strain CL Brener)). Briefly: Trypanosoma cruzi tyrosyl tRNA synthetase (TcYRS) SOP. It counts as functional. The note with it: 30 µM.
In assay [9] the target is Chromo domain-containing protein 1 (Saccharomyces cerevisiae (strain ATCC 204508 / S288c) (Baker's yeast)) (UniProt P32657). The assay is described as follows: ScCHD-1 Enzyme Inhibition Assay. Also: in the data most compounds retested in dose-response had high values. It counts as functional. The note with it: 30 µM.
Chromo domain-containing protein 1 (Saccharomyces cerevisiae (strain ATCC 204508 / S288c) (Baker's yeast)), sequence (P32657 whole entry, the tested form may be a part): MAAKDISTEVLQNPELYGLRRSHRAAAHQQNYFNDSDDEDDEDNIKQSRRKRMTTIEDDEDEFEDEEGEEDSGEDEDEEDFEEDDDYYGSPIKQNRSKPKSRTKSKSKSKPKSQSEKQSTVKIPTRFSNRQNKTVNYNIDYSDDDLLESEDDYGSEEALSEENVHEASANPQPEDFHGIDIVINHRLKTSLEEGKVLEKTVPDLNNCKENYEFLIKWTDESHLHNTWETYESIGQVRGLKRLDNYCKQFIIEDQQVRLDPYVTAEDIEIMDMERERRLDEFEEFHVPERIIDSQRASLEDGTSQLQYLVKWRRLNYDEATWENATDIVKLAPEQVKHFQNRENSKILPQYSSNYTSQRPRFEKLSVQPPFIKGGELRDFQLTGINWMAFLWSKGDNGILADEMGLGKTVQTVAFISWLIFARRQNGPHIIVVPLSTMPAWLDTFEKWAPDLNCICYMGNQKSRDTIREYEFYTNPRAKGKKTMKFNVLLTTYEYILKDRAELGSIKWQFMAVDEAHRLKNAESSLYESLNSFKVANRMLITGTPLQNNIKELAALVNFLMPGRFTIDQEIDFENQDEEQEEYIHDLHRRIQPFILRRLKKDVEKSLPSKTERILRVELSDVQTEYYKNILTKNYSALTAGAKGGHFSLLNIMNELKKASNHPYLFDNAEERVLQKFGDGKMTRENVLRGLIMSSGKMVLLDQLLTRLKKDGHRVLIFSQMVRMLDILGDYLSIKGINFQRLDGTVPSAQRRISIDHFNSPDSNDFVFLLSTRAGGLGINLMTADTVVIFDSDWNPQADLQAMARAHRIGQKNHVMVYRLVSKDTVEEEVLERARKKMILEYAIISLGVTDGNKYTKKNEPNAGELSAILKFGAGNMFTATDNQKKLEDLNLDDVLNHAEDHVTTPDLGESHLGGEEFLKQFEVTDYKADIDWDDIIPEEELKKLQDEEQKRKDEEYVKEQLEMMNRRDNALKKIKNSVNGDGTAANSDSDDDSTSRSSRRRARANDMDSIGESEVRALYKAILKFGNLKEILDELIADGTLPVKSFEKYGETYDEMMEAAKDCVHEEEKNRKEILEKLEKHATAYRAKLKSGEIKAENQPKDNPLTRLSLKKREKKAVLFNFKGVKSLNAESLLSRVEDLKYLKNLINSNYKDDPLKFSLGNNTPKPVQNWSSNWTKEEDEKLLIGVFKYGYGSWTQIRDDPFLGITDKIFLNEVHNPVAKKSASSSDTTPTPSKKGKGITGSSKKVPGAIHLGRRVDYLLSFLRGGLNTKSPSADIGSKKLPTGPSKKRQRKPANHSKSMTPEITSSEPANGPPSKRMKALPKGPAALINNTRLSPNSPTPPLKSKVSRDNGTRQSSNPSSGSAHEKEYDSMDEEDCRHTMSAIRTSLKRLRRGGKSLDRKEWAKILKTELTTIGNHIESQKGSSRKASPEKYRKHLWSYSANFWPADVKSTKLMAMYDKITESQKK

Structures are written as SMILES. For some of these results: Measured potencies and affinities stand elsewhere.

Regarding `O=C(Nc1ccnc(OC2CCOC2)c1)C1CCC1` (stereo unspecified), the Percent Effect in assay [1] is -2.23%; in [2], -4.17%; in [3], -0.181%; in [4], 4.31%; with Trypanosoma cruzi it was -6.32%; in assay [5] it was 1.32%. Further, the Percent Effect in assay [6] was 13.3%; in the assay filed under Homo sapiens, 5.01%; in assay [7], -2.1%; in assay [8], -5.13%; in assay [9] it was 6.48%.

Take `COCCN1CCC(CNC(=O)C2(c3cc(C)cc(C)c3)CCC2)C1` (stereo unspecified): the Percent Effect was -8.07% in [1]; 0% in assay [2]; -6.3% in assay [3]; -4.59% in assay [4]; -1.77% with Trypanosoma cruzi; 2.88% in assay [5]. The Percent Effect was -4.82% in [6]; -6.37% in the assay filed under Homo sapiens; 2.46% in assay [7]; 1.24% in assay [8]; 2.35% in assay [9].

For `O=C(NCC(Cc1cccc(F)c1)N1CCCC1=O)c1ccccc1` (stereo unspecified), the Percent Effect was -6.41% in assay [1]; -5.48% in assay [2]; 27.6% in assay [3]; -11% in assay [4]; -5.68% in the assay on Trypanosoma cruzi; 0% in assay [5]. Moreover, the Percent Effect in assay [6] was 13.1%; in the assay filed under Homo sapiens it was 6.32%; in [7], 1.07%; in assay [8], 5%; in assay [9], -2.23%.

Consider `Cn1ccc(CN2CCC(c3ccccc3)CC2)cc1=O`, for which the Percent Effect in [1] is -7.43%; in [2] it was 15.6%; in [3], -2.22%; in [4], 11.1%; in the assay on Trypanosoma cruzi, -0.374%; in assay [5], 3.92%. In addition, the Percent Effect is 8.11% in [6]; 14.7% in the assay filed under Homo sapiens; 8.74% in [7]; 19.5% in assay [8]; -7.5% in assay [9].

Regarding `CCN(CC)C(=O)CCNC(=O)N1CCC(c2ccccc2)C1` (stereo unspecified), the Percent Effect is -1.34% in assay [1]; 0% in [2]; -3.55% in assay [3]; 1.13% in [4]; 0.772% in the assay on Trypanosoma cruzi; -4.29% in [5]. Also, the Percent Effect in [6] amounted to 0.172%; in the assay listed under Homo sapiens, 15.7%; in [7] it was 0.529%; in assay [8] it was 4.88%; in assay [9] it was 0.238%.

For `CCc1csc(CCNC(=O)C2CC(=O)N(C(C)C)C2)n1` (stereo unspecified), the Percent Effect is -2.98% in assay [1]; 15.6% in assay [2]; -6.03% in assay [3]; 4.97% in assay [4]; 0.0983% with Trypanosoma cruzi; -11% in [5]. The Percent Effect is 8.65% in assay [6]; 8.23% in the assay listed under Homo sapiens; 6.45% in [7]; 13.6% in assay [8]; -1.5% in [9].

In the case of `O=C(NCc1ccc(-c2ccn[nH]2)cc1)N1CCC(N2CCCC2)C1` (stereo unspecified), the Percent Effect was -6.43% in assay [1]; 2.63% in assay [2]; -5.77% in [3]; 6.24% in assay [4]; 1.59% in the assay with Trypanosoma cruzi; -5.4% in [5]. Besides, the Percent Effect in [6] amounted to 4.65%; in the assay listed under Homo sapiens it was 5.01%; in [7] it was 10.3%; in [8], 18.5%; in assay [9], 1.9%.

Consider `O=C(c1cnccn1)N1CCN(Cc2csc(-c3ccccc3)n2)CC1`, for which the Percent Effect in assay [1] is -3.77%; in assay [2], -2.7%; in assay [3] it was 9.72%; in assay [4], -0.413%; in the assay on Trypanosoma cruzi, -6.04%; in assay [5] it was 0.185%. Further, the Percent Effect was 0.898% in assay [6]; 19.6% in the assay listed under Homo sapiens; -4.95% in assay [7]; -1.22% in assay [8]; 7.87% in assay [9].

Take `CCn1cc(NC(=O)NCC(O)c2ccccc2)cn1` (stereo unspecified): the Percent Effect in [1] was -2.26%; in [2], 12.7%; in assay [3], -8.7%; in [4], 13.4%; in the assay on Trypanosoma cruzi, -1.98%; in assay [5], 1.52%. Also, the Percent Effect was 3.19% in assay [6]; -8.48% in the assay filed under Homo sapiens; 1.48% in assay [7]; 13.9% in assay [8]; -3.66% in [9].

Regarding `Cn1ccc(CN2CCC(COC3CCCC3)CC2)cc1=O`, the Percent Effect in [1] is -2%; in [2], -59.5%; in assay [3] it was -8.16%; in assay [4], 2.17%; with Trypanosoma cruzi, 2.15%; in [5], 3.66%. Moreover, the Percent Effect in assay [6] was 11.2%; in the assay listed under Homo sapiens, 26.8%; in assay [7], -10.4%; in [8], 17.7%; in assay [9] it was -25.3%.

Regarding `Cn1ccnc1CN1CC[C@@H](NS(C)(=O)=O)[C@@H]1Cc1cccnc1`, the Percent Effect in assay [1] was -2.5%; in assay [2], 8.11%; in assay [3], -0.0396%; in assay [4] it was -7.99%; in the assay on Trypanosoma cruzi it was -6.35%; in [5], -2.23%. Besides, the Percent Effect is 18.6% in assay [6]; 11.3% in the assay filed under Homo sapiens; 2.16% in [7]; 10.3% in assay [8]; -5.81% in assay [9].
